# Casp1 inh: qHTS Assay for Allosteric/Competitive Inhibitors of Caspase-1. hit rate 0.03% among 75,000. P29466. AID 900, 2007. Caspase-1 enzyme, Ac-WEHD-AFC fluorogenic rate. Potency, µM (series often up to 57.5 µM), hits mostly inhibitors
# Target sequence (P29466 120-297 limits assumed): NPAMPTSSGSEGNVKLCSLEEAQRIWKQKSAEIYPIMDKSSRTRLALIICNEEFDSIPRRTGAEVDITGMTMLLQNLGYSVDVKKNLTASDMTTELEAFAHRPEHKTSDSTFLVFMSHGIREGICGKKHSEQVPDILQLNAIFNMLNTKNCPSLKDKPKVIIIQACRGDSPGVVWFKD
# Target sequence (P29466 317-404 limits assumed): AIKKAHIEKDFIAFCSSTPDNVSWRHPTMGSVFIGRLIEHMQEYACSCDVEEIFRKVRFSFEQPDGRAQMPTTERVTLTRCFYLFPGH
# ALOX15 inhib: qHTS Assay for Inhibitors of 15-hLO (15-human lipoxygenase); Polyunsaturated fatty acid lipoxygenase ALOX15 (Homo sapiens), P16050; purified 15hLO-1, xylenol orange hydroperoxide absorbance; Potency, µM (highest dose often 57.1 µM), usual class: inhibitors; hit rate 1.4% among 74,000; note: nearly all actives have a fitted effect of over 55% in size
#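 40 nM 15hLO-1 + cpd, 15 min RT; start w/ 50 uM AA (final), 6 min RT; stop/detect w/ 200 uM XO + 300 uM Fe(II) in 50 mM H2SO4, 30 min; A573/A405. Buffer 25 mM Hepes pH 7.5, 0.01% Triton X-100. No-enzyme wells as negative control.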
# Tau filament bind: qHTS Assay for Tau Filament Binding; Microtubule-associated protein tau (Homo sapiens), P10636; recombinant tau filaments, thioflavin S fluorescence, 15 h; filaments grown with octadecylsulfate alongside compound; Potency, µM (titrated, usually from 57.1 µM); hit rate 2% among 71,000; AID 596, 2007;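 note: actives lower thioflavin S fluorescence by blocking filaments or displacing dye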
#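 Read-out: ThS fluorescence, 450 nm excitation/510 nm emission; lower signal marks blocked filament formation or displaced dye. Tau at 1 uM with 30 uM ODS, 10 uM ThS, 5 mM DTT, 100 mM NaCl, 10 mM HEPES pH 7.4; 15 h, 37 C.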
# ERK AVP inh: qHTS Assay for Inhibitors of the ERK Signaling Pathway using a Homogeneous Screening Assay; HEK293-V1b, vasopressin-stimulated pERK AlphaScreen; Potency, µM (doses to about 57.5 µM), hits mostly inhibitors; hit rate 0.99% among 72,000; note: nearly all actives have a fitted effect of over 55% in size
#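 Overnight-seeded V1b-HEK293 cells in 1% FBS got compound, then vasopressin (25 nM final, 5 min, 37C), then lysis buffer. AlphaScreen detection of phospho-ERK; activity normalized to basal and full-stimulation controls.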
# Casp7 inh: qHTS Assay for Allosteric/Competitive Inhibitors of Caspase-7; Potency, µM (highest dose often 57.5 µM), usual class: inhibitors; recombinant caspase-7, Ac-DEVD-AFC fluorescence rate; hit rate 0.02% among 75,000; active = well fitted inhibition curve with a large enough effect in the main read-out, with a control signal flat, not every such curve was filed as active; inconclusive = small, poorly fitted or top-dose-only effect, or a change in a side signal
# Target sequence (P55210 24-198 limits assumed): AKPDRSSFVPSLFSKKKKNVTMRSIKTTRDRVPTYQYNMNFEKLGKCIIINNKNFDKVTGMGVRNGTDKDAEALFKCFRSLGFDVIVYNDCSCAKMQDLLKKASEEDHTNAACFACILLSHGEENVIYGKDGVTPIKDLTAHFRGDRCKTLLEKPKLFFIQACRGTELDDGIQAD
# Target sequence (P55210 207-303 limits assumed): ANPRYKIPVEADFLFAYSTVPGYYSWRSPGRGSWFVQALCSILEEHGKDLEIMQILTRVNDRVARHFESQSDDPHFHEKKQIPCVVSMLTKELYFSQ
# Numbers stand for hits; i = inactive; ? = inconclusive; nt = no result shown; ! = not confirmed by another sample; [ ] = remark or other dose. Only some compounds are listed: those with a hit (about 3.9% of all), similar ones and a draw of the others. Unless noted, calls come from the whole dose curve; as a rule, active = well fitted curve in the direction sought with a large enough effect; inconclusive = small, poorly fitted or top-dose-only effect, or another doubt; inactive = no such curve, though single readings can be large; an effect the other way counts as inactive or inconclusive.
SMILES,Casp1 inh,ALOX15 inhib,Tau filament bind,ERK AVP inh,Casp7 inh
COc1ccc(-c2cc(C(=O)N/N=C/c3ccc(O)cc3)[nH]n2)cc1,i,i,nt,nt,i
O=C(Nc1cccc(F)c1)N1CC[C@@]2(CCCN(C(=O)c3ccco3)C2)C1,i,i,i,i,i
Cc1cc(N)n2ncc(-c3ccccc3)c2n1,i,?,i,25µM,i
CCC(c1nnnn1Cc1ccco1)N(CCc1ccccc1)Cc1cc2cc(C)ccc2[nH]c1=O (configuration not stated),?,15.8µM,i,i,?
Cc1nn2cc(-c3ccc(N)cc3)nc2s1,i,i,15.8µM,i,i
O=c1c(-c2cc(F)cc(F)c2)nc2cnc(N3CCNCC3)nc2n1Cc1cccs1,nt,i,?,i,?
COCC(=O)N1CCC2(CC1)CN(c1ccccc1)C2,i,i,i,i,i
CC(C)COC(=O)C(C#N)c1nc2ccccc2nc1N1CCN(Cc2ccccc2)CC1 (configuration not stated),i,i,2µM,i,i
CN1CCN(c2ncc3nc(-c4cc(F)cc(F)c4)c(=O)n(CCC#N)c3n2)CC1,nt,i,i,i,?
CC(C)(C)OC=O,i,i,i,i,i
COCCOC(=O)C1=C(C)NC(C)=C(C(=O)OC(C)C)[C@@H]1c1cccc([N+](=O)[O-])c1,i,i,31.6µM!,i,i
CCNc1ncc2nc(-c3ccc(F)cc3)c(=O)n(C)c2n1,nt,?,i,i,?
COc1ccccc1N1CCN(Cc2ccco2)CC1,i,i,i,i,i
Cc1cnc(CNc2ncncc2-c2ccoc2)cn1,i,i,i,i,i
Cc1conc1NC(c1cccs1)c1ccc2cccnc2c1O (configuration not stated),i,?,13µM,i,i
COc1ccccc1N1CCN(C/C=C/c2ccc(N(C)C)cc2)CC1,i,25.1µM,?,15.8µM,i
Cc1ccc2c(c1)NCCO2,i,i,31.6µM,i,i
Cc1c(N=Cc2ccco2)c(=O)n(-c2ccccc2)n1C,i,i[11.4 µM],i[11.4 µM],i,i
CC(C)C1COc2cc3oc(=O)ccc3cc2O1 (configuration not stated),i,i,nt,i,i
CCc1ccccc1N1CSC2=C(C#N)C(c3ccccc3F)CC(=O)N2C1 (configuration not stated),i,3.2µM,i,i,i
O=C(Nc1nc2c(Cl)cccc2s1)c1ccc(Br)o1,i,i,i,25.1µM,i
O=c1c(-c2ccccc2)nc2cnc(N3CCNCC3)nc2n1-c1ccccc1,nt,0.32µM,i,i,?
CCN(c1cccc(C)c1)S(=O)(=O)c1ccc(O)c(C(=O)O)c1,i,?,nt,nt,i
CCC(CC)COC(=O)C(C#N)c1nc2ccccc2nc1N1CCOCC1 (configuration not stated),i,i,3.16µM,i,i
Cc1nc(NC2CCCCC2)c2nc(-c3ccccc3)n(CCCN(C)C)c2n1,i,i,i,i,i
SMILES,Casp1 inh,ALOX15 inhib,Tau filament bind,ERK AVP inh,Casp7 inh
Cn1cc(-c2nc3cncnc3n(C3CC3)c2=O)c2ccccc21,i,i,i,i,i
N#Cc1c(/N=C/c2ccco2)sc2c1CCC2,i,i,16µM,i,i
Cc1nc(N)c(C#N)c(-c2ccccc2)c1C,i,i,i,i,i
COc1ccc(CNc2ccnc(-c3ccccc3CN(C)C)n2)c(OC)c1,i,i,i,i,i
CCCn1c(CCC(=O)O)ccc1-c1ccc(F)cc1,i,7.94µM,?,?,i
O=C(CCc1nc2ccccc2[nH]1)Nc1ccc2c(c1)OCO2,i,i,13µM,i,i
COc1ccc(CCn2c(-c3ccco3)nc3ccccc3c2=O)cc1OC,i,4µM,i[11.4 µM],10µM,i
CCOC(=O)C1CCCN(c2nc3ccccc3nc2C(C#N)C(=O)OCC)C1 (configuration not stated),?,i,?,i,?
CC(=O)NCCNc1ccnc(-c2ccccc2C(F)(F)F)n1,i,i,i,i,i
CCOC(=O)c1cnc2c(C(=O)OC)cccc2c1NCc1ccco1,i,i,13µM,?,i
COc1ccccc1CNc1nc(-c2cccnc2)nc2ccccc12,i,25.1µM,i,?,i
c1ccc2c(c1)c1c3n2CCNC3CCC1 (configuration not stated),i,i,i,i,i
Cc1cc(C)cc(C(=O)N(C)[C@H](Cc2ccc(-c3ccccc3)cc2)C(=O)N[C@@H](Cc2c[nH]c3ccccc23)C(=O)O)c1,i,i,?,i,32µM
CC(=O)N(c1ccc2oc(=O)sc2c1)S(=O)(=O)c1ccccc1,i,16µM,i,i,i
Fc1cc2nc(-c3ccncc3)[nH]c2cc1F,i,i,i,i,i
COc1ccc2nc(NC(=O)c3cnccn3)sc2c1,i,i,5.01µM,i,i
CCOc1cc(S(=O)(=O)NCc2ccc3c(c2)OCO3)c(C)cc1C,i,i,16µM,i,i
CCOc1ccc2nc(NC(=O)COC)sc2c1,i,i,i,i,i
O=C(O)/C=C(/C(=O)O)[C@]12CCN3CC4=CCO[C@@H]5CC(=O)N[C@@H]1[C@H]5[C@H]4C[C@H]32,i[11.5 µM],i[11.4 µM],i[11.4 µM],i[11.5 µM],i[11.5 µM]
C=CCc1cccc(CNc2nc3ccccc3n2CCN2CCOCC2)c1O,i,i,25µM,i,i
CCOC(=O)CNC(=O)c1ccc2[nH]c3c(c2c1)CCCC3,i,i,i,i,i
Cc1ccnc(NC(=O)CN(C)S(=O)(=O)c2cccc3nsnc23)c1,i,i,i,i,i
O=C(Nc1cccc(F)c1)N1CCCC2(CCN(C(=O)c3ccco3)CC2)C1,i,0.32µM,i,i,i
c1ccc(-c2cc(N3CCOCC3)nc(-c3ccccc3)n2)cc1,i,i,i,?,i
CN(CC(=O)O)S(=O)(=O)c1cccs1,i,i,i,i,i
SMILES,Casp1 inh,ALOX15 inhib,Tau filament bind,ERK AVP inh,Casp7 inh
O=c1c2c([nH]c3ccccc13)C(=C1CCCC1)CC2,i,20µM,nt,nt,?
CCOc1ccc(C2C(C#N)=C(N)SC(N)=C2C#N)cc1OCC,i,?,i,i,i
O=C(NC1CCCC1)C(c1ccsc1)N(Cc1ccco1)C(=O)Cc1cccs1 (configuration not stated),i,0.398µM,15.8µM,?,i
Cc1ccc2nc3c(cc2c1)CN(Cc1ccco1)C(=NCC1CCCO1)S3 (configuration not stated),i,i,i,i,i
Clc1ccccc1-c1nc(NCc2cccs2)c2ccccc2n1,?,i,i,i,?
Cc1ccc2nc(NC(=O)CN(C)S(=O)(=O)c3ccc(Br)s3)sc2c1,i,?,i,4µM,i
Cc1ccc(/C=N/n2cnc3sc4c(c3c2=O)CCCC4)o1,i,?,i,i,i
COc1ccc(-n2c(=O)c(-c3ccc(Cl)cc3)nc3cnc(N4CCNCC4)nc32)cc1,nt,i,4µM,i,?
COCc1cc(=O)n2c(-c3ccc(C)cc3)n[nH]c2n1,i,i,15.8µM,nt,i
O=C(c1c(F)cccc1F)N1CCN(c2ccccc2F)CC1,i,i,i,i,i
